Assay outcomes as filed in PubChem BioAssay.
HTR2A ag = activates the mouse 5-HT2A serotonin receptor; P35363; CHO-K1 mHTR2A beta-arrestin complementation, luminescence; percent of 30 µM serotonin response; activation, % at 7.6 µM; 360,000 tested, 0.66% active;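 active = activation above a run cutoff, the mean activation of all tested compounds plus 3 SD, cut at about 14% in these data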;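 also: 0% = plate median of compound wells and 100% = 30 µM serotonin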
HTR5A ag = HTR5A agonism, opioid heterodimer counter-screen; HTR5A agonist assay, luminescence, cell-based; activation, % at 9.3 µM; 340,000 tested, 0.61% active; AID 504692; in the data active = activation mostly above about 9.5%, no sharp cut-off; inactive = mostly below about 7.6%;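 also: 0% = cells with vehicle only and 100% = reference agonist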
HTR5A inv ctr = HTR5A inverse agonism, opioid heterodimer counter-screen; 340,000 tested, 0.083% active; inhibition, % at 9.3 µM; HTR5A cell line, luminescence; in the data active = inhibition mostly above about 23%, no sharp cut-off; inactive = mostly below about 18%;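 also: 0% = cells with DMSO and 100% = no-cell wells with DMSO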
MOR-DOR inv ag = mu-delta opioid heterodimer inverse agonism; 340,000 tested, 0.21% active; inhibition, % at 9.3 µM; AID 504357; cell-based MOR-DOR heterodimer luminescence; P35372+P41143; in the data active = inhibition above about 22%, passing the limit was not always enough;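 also: 0% = cells with DMSO and 100% = wells without cells with DMSO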
Target sequence (P35372 whole entry, looked up): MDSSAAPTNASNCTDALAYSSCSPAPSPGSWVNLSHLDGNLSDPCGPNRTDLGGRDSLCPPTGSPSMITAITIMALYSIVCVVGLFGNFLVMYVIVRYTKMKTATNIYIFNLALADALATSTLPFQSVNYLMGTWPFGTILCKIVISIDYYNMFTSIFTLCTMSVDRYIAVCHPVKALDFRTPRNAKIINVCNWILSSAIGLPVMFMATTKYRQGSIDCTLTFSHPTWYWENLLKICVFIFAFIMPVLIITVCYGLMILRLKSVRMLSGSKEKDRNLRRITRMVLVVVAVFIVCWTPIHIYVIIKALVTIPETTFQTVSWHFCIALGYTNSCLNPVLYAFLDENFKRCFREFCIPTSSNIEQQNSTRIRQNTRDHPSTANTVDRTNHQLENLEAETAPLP
Target sequence (P41143 whole entry, looked up): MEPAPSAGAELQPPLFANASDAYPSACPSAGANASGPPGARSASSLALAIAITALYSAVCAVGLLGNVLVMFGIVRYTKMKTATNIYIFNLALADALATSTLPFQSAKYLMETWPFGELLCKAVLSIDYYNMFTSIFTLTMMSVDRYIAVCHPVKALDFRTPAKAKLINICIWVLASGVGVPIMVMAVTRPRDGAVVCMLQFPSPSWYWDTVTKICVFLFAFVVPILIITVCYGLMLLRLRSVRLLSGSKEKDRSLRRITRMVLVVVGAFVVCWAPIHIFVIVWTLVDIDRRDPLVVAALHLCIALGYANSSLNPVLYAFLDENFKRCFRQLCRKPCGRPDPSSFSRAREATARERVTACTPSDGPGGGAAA
HGIII-sPLA2 inh = Blocks human group III sPLA2 activity | QFRET BODIPY PC-A2 liposome hydrolysis, fluorescence | inhibition, % at 12.2 µM | 370,000 tested, 0.56% active;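 active = inhibition above mean plus 3 SD of compounds lying within the high and low control bounds, cut at about 19% in these data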;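 also: 0% = median of test compound wells and 100% = no enzyme DMSO wells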
MOR-DOR ag = OPRM1-OPRD1 heterodimerization agonism | P35372+P41143 | cells, luminescence | activation, % at 9.3 µM | 340,000 tested, 0.3% active; in the data active = activation above about 18%;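 also: 0% = vehicle-treated cells and 100% = reference agonist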
Numbers without * were called inactive; nt = no result shown. Most compounds without a hit are left out; they make up all but 2.2% or so of the library.

SMILES	HTR2A ag	HTR5A ag	HTR5A inv ctr	MOR-DOR inv ag	HGIII-sPLA2 inh	MOR-DOR ag
COc1ccc(Cn2c(O)c(C=Nc3ccccc3C(=O)O)c3ccccc3c2=O)cc1	10.8	5.8	-16.7	-21.2	7.0	3.9
CN(C)S(=O)(=O)c1cccc(NC(=O)CSc2nc3c(cc2C#N)C(=O)CC(C)(C)C3)c1	0.9	13.5*	-49.2	-36.6	-9.2	7.1
Oc1c(C(Nc2nc3ccccc3s2)c2ccco2)ccc2cccnc12 (stereo unspecified)	-1.5	-0.8	3.5	-27.2	33.5*	4.7
O=S1(=O)CC2c3ccccc3CN2CN1Cc1ccc(F)cc1 (stereo unspecified)	nt	nt	nt	nt	3.5	nt
CCCCCOC(=O)CCN1C(=O)/C(=C2\SC(=S)N(CCC(=O)OCCCCC)C2=O)SC1=S	-4.8	-6.0	-15.6	-0.4	5.8	0.1
Cc1c(Nc2cc(Cl)c3nonc3c2[N+](=O)[O-])c(=O)n(-c2ccccc2)n1C	-8.9	-12.8	33.1*	46.0*	1.4	-9.1
CC(NC(=O)c1ccc2ccccc2n1)c1ccc(Br)cc1 (stereo unspecified)	-8.2	1.5	-6.3	-0.9	-4.0	0.2
Cc1cc(C)c2nc(-c3ccncc3)cc(C(=O)N3CCN(Cc4ccccc4Cl)CC3)c2c1	-3.3	12.6*	-9.7	1.3	0.7	-0.2
Cc1ccccc1C(=O)NC1CCCCN(Cc2cccc(F)c2)C1=O (stereo unspecified)	nt	nt	nt	nt	-4.4	nt
C[C@@H](CO)N(Cc1cn(Cc2ccccc2)nn1)S(=O)(=O)c1ccccc1Br	nt	nt	nt	nt	6.5	nt
COC(=O)c1cc2c(c3c4cc(F)ccc4n(S(=O)(=O)c4ccc(OC)cc4)c13)C(=O)N(Cc1ccccc1OC)C2	nt	nt	nt	nt	-1.6	nt
O=C(Nc1c(C(=O)O)[nH]c2ccc(F)cc12)c1cccc(C(F)(F)F)c1	-0.1	11.9*	-37.4	3.3	-53.1	-0.6
CC(C)CN1C(=O)[C@]2(CC(=O)N(C)C2c2ccccc2)c2cc(-n3cc(C4=CCCCC4)nn3)ccc21 (stereo partly specified)	nt	nt	nt	nt	-11.7	nt
CN(C)S(=O)(=O)c1ccc(C(=O)N2CCN=C2SCc2ccccc2)cc1	3.5	12.6*	-31.2	0.0	-2.0	0.0
S=c1[nH]nc(-c2cc(-c3ccccc3)n[nH]2)n1/N=C/C=C/c1ccccc1	2.9	-6.0	12.5	-28.3	15.0	5.5
CCCCC(=O)Nc1sc2c(c1C(=O)OCC)CCC(C=O)=C2Cl	0.4	12.3*	3.8	-5.2	nt	0.9
CC(C)(C)OC(=O)C[C@@H]1C/C=C\C[C@@H](CC(=O)N(CCO)Cc2ccccc2)C(=O)NC[C@H](c2ccccc2)OC1=O	-2.7	11.6*	23.6	4.3	-11.7	-0.7
O=C1CC(=O)C(n2cncn2)C(c2cccc(Cl)c2)C1 (stereo unspecified)	-0.6	3.5	12.1	14.6	-17.9	-2.9
Cc1cc(Nc2ccc(OC(F)F)cc2)cc(=O)n1-c1ccc(OC(F)F)cc1	nt	nt	nt	nt	-15.3	nt
Cc1nc2scc(C)n2c(=O)c1S(=O)(=O)NCc1ccccc1Cl	2.7	-1.0	3.7	15.3	2.3	-2.9
CCOC(=O)c1c(C)[nH]c(C)c1C(=O)COC(=O)CCc1ccccc1	-5.5	13.1*	-5.0	4.7	-1.3	-1.2
CCCCC(CC)CN=C(N)NC(N)=NCCCCCCN=C(N)NC(N)=NCC(CC)CCCC (stereo unspecified)	15.3*	4.7	-9.8	-53.9	nt	9.7
O=C(NCC1(c2ccccc2)CCCC1)C(=O)NCC1(c2ccccc2)CCCC1	4.2	9.9*	9.1	-2.8	-1.5	0.6
CCc1ccccc1S(=O)(=O)Cc1ccc(C(=O)NC(C)C)o1	-1.2	12.6*	-34.9	13.6	4.1	-2.6
COc1ccccc1NS(=O)(=O)c1cccc(-n2c(O)c(C=Nc3ccccc3C(=O)O)c3ccccc3c2=O)c1	8.4	13.8*	34.0	-7.2	-38.8	1.4
SMILES	HTR2A ag	HTR5A ag	HTR5A inv ctr	MOR-DOR inv ag	HGIII-sPLA2 inh	MOR-DOR ag
Cc1ccc(-c2cc(-c3nnc(SCC(=O)Nc4nccs4)n3N)[nH]n2)cc1	nt	nt	nt	nt	0.6	nt
CCCCNC(=O)C[C@H]1C[C@@]2(C(=O)OC)C(=C[C@H](COCc3ccccc3)O[C@@H]2C)N(Cc2ccco2)C1=O	nt	nt	nt	nt	1.0	nt
CCCCCCCCCCCCCCCC[N+](C)(C)Cc1ccc(F)cc1	-4.8	11.0*	-42.2	-16.5	-12.7	3.4
CC(=O)NC1CC2CCCC(C1)N2Cc1ccc(C)cc1 (stereo unspecified)	4.5	14.0*	-3.3	11.8	0.2	-2.1
CCOC(=O)C(=CNc1cc(C)nn1-c1ccc(Cl)cc1)C(=O)OCC	12.4	10.4*	-36.3	-42.5	5.1	8.1
O=C(Nc1ccc(F)cc1)N1CCN(c2nc3ccccc3s2)CC1	23.5*	-9.4	23.8	6.5	-0.2	-1.2
O=C(c1ccc(OC2CCN(Cc3ccc(F)cc3)CC2)cc1)N1CCCC1	-6.9	10.2*	-38.2	1.8	-8.3	-0.3
O=C(NC1CCCCN(Cc2cccc(C(F)(F)F)c2)C1=O)c1cccc(C(F)(F)F)c1 (stereo unspecified)	nt	nt	nt	nt	11.0	nt
COc1ccc(-c2cc(-c3nnc(SCC(=O)Nc4ccccc4-c4ccccc4)n3N)[nH]n2)cc1	nt	nt	nt	nt	-36.4	nt
Cc1nc(-c2ccc(C(=O)Nc3ccc(F)cc3)cc2)cs1	6.5	13.0*	-36.8	-63.6	0.2	8.8
CCCC(=O)C1=C(O)C(C(=O)OC)C(C)(C)CC1=Nc1cccc2ccccc12 (stereo unspecified)	-0.1	10.3*	-26.9	-25.6	1.8	4.5
CC(C)NCC(O)COc1ccc(Br)cc1 (stereo unspecified)	-0.1	12.4*	-34.2	-7.8	-5.6	1.1
Cc1cc(C)n(C(=O)/C(C#N)=N/Nc2cc(Cl)cc(Cl)c2)n1	1.0	10.5*	9.0	-30.0	nt	5.7
CCn1c2ccccc2c2cc(NC(=O)CSc3nnc(-c4ccc(OC)c(OC)c4)n3N)ccc21	1.6	11.2	-30.8	1.9	1.9	-0.4
Cc1nn(-c2ccccc2)c2sc(C(=O)NCC3CCCO3)cc12 (stereo unspecified)	nt	nt	nt	nt	-6.9	nt
Nc1ccc2c(c1)Cc1cc(N)c(Cl)cc1-2	5.5	2.9	-11.5	1.5	23.9*	-0.3
COC(=O)[C@H]1C[C@@]2(N3CCCCC3)c3ccccc3N(S(=O)(=O)c3ccccc3)[C@H]2N1	nt	nt	nt	nt	-1.0	nt
O=C(NCCc1c[nH]c2ccccc12)OCc1cn(Cc2cccc(C(F)(F)F)c2)nn1	nt	nt	nt	nt	-88.4	nt
Cc1ccc(C)n1-c1sc2c(c1C#N)CCC(C)C2 (stereo unspecified)	2.9	12.6*	0.6	-49.0	-11.4	9.3
COc1ccccc1NS(=O)(=O)c1ccc(OC)c(OC)c1	0.8	10.2*	10.3	6.7	-5.0	-1.1
CCn1c(NCc2ccccn2)nc2c1c(=O)n(C)c(=O)n2C	-0.3	13.9*	4.0	11.3	2.1	-2.2
COC(=O)c1cc2c(c3c4cc(F)ccc4n(S(=O)(=O)c4ccc(C)cc4)c13)C(=O)N(Cc1ccccc1)C2	nt	nt	nt	nt	16.2	nt
CCN(CC)C(=O)N1CCN(Cc2ccc3c(c2)OCO3)CC1	-0.1	-1.6	3.4	-7.0	-3.6	1.1
COC(=O)C1CN(C2CC2)CCS(=O)(=O)N1Cc1cn(Cc2ccccc2)nn1 (stereo unspecified)	nt	nt	nt	nt	14.9	nt
CC(C)CC(OC(=O)c1nsc(Cl)c1Cl)C(=O)NCc1cccs1 (stereo unspecified)	2.2	2.3	-45.7	2.0	-6.1	-0.4
